Assay results: PubChem BioAssay (EPA / NIEHS)
Several values for one entry are separate records, joined by “and”; a condition that tells them apart may be missing. Equal values may be shown once. Some structures have more than one record in an assay (separate samples or runs), and their calls can disagree. Activity calls are given as the source filed them. How the source made its calls: active means hit-call score of the fitted dose curve at least 0.9, where 1 is the maximum; inactive means score below 0.9.

Columns and labels:
[1] = read-out: Urokinase-type plasminogen activator receptor (uPAR), PLAUR (gene 5329); experiment: BSK_CASM3C_uPAR: BioMAP Diversity Plus: CASM3C Assay for Urokinase-type plasminogen activator receptor (uPAR) Biomarker Activity (AID 2283054); conditions: primary human coronary artery smooth muscle cells; actives raise or lower the signal;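 further: cell-surface uPAR protein level quantified by ELISA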
[2] = read-out: Vascular cell adhesion molecule 1 (VCAM1), VCAM1 (gene 7412); experiment: BSK_CASM3C_VCAM1: BioMAP Diversity Plus: CASM3C Assay for Vascular cell adhesion molecule 1 (VCAM1) Biomarker Activity (AID 2283055); conditions: primary human coronary artery smooth muscle cells; actives raise or lower the signal;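 further: VCAM-1 protein level quantified by ELISA on the cells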
[3] = read-out: Collagen III, COL3A1 (gene 1281); experiment: BSK_hDFCGF_CollagenIII: BioMAP Diversity Plus: hDFCGF Assay for Collagen III Biomarker Activity (AID 2283056); conditions: primary human foreskin fibroblasts; actives raise or lower the signal
Procedure, shortened: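 Cells: human foreskin fibroblasts, primary. Dosing followed by 24 h incubation, then ELISA for collagen III. Both increases and decreases scored relative to DMSO.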

[4] = read-out: Epidermal growth factor receptor (EGFR), EGFR (gene 1956); experiment: BSK_hDFCGF_EGFR: BioMAP Diversity Plus: hDFCGF Assay for Epidermal growth factor receptor (EGFR) Biomarker Activity (AID 2283057); conditions: primary human foreskin fibroblasts; actives raise or lower the signal
Procedure, shortened: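 EGFR levels by ELISA in human dermal fibroblast cultures, 24 h post-treatment, fitted bidirectionally versus DMSO. Parallel wells stained with sulforhodamine B to detect overt cytotoxicity.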

[5] = read-out: Interleukin-8 (IL8), CXCL8 (gene 3576); experiment: BSK_hDFCGF_IL8: BioMAP Diversity Plus: hDFCGF Assay for Interleukin-8 (IL8) Biomarker Activity (AID 2283058); conditions: primary human foreskin fibroblasts; actives raise or lower the signal
Procedure, shortened: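 IL-8 levels from compound-treated primary human fibroblasts were read by ELISA at 24 h, with DMSO serving as baseline for bidirectional fitting.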

[6] = BSK_hDFCGF_Proliferation: Cell Proliferation Assessment in the BioMAP Diversity Plus: hDFCGF Assay (AID 2283059); conditions: primary human foreskin fibroblasts;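 further: curves fitted for both rise and fall of signal versus DMSO baseline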
Procedure, shortened: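 Steps: dose primary human dermal fibroblasts (foreskin); […] fix in 10% TCA; stain with 0.1% SRB; read 560 nm; fit gain or loss of signal against DMSO.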

[7] = read-out: Macrophage colony-stimulating factor (MCSF), CSF1 (gene 1435); experiment: BSK_hDFCGF_MCSF: BioMAP Diversity Plus: hDFCGF Assay for Macrophage colony-stimulating factor (MCSF) Biomarker Activity (AID 2283060); conditions: primary human foreskin fibroblasts; actives raise or lower the signal
Procedure, shortened: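 M-CSF levels, determined by ELISA, are taken at 24 h after dosing human skin fibroblasts. Responses in either direction are fitted with DMSO serving as the baseline.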

[8] = BSK_hDFCGF_SRB: Viability Assessment in the BioMAP Diversity Plus: hDFCGF Assay (AID 2283061); conditions: primary human foreskin fibroblasts;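 further: cells exposed to compound for 24 h before the read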
Procedure, shortened: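 Cells were dosed with test chemical, cultured 24 h, fixed with 10% TCA, then stained with 0.1% SRB and read at 560 nm. The fibroblasts were human foreskin primary cells, and DMSO served as baseline.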

[9] = read-out: TIMP metallopeptidase inhibitor 1 (TIMP1), TIMP1 (gene 7076); experiment: BSK_hDFCGF_TIMP1: BioMAP Diversity Plus: hDFCGF Assay for TIMP metallopeptidase inhibitor 1 (TIMP1) Biomarker Activity (AID 2283062); conditions: primary human foreskin fibroblasts; actives raise or lower the signal
Procedure, shortened: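 Fibroblasts from human foreskin are treated with test chemical and harvested at 24 h. TIMP-1 is quantified by ELISA, and gain or loss of signal is scored against DMSO.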

[10] = read-out: Monokine induced gamma interferon (MIG), CXCL9 (gene 4283); experiment: BSK_hDFCGF_MIG: BioMAP Diversity Plus: hDFCGF Assay for Monokine induced gamma interferon (MIG) Biomarker Activity (AID 2283063); conditions: primary human foreskin fibroblasts; actives raise or lower the signal
Procedure, shortened: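 MIG signal, determined by ELISA, reflects 24 h chemical exposure of human skin primary fibroblasts. DMSO serves as negative control and baseline.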

[11] = read-out: Matrix Metallopeptidase 1 (MMP1), MMP1 (gene 4312); experiment: BSK_hDFCGF_MMP1: BioMAP Diversity Plus: hDFCGF Assay for Matrix Metallopeptidase 1 (MMP1) Biomarker Activity (AID 2283064); conditions: primary human foreskin fibroblasts; actives raise or lower the signal
Procedure, shortened: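 ELISA read-out of MMP1 from human foreskin fibroblasts (primary skin cells), 24 h post-dose. Gain or loss of signal was fitted bidirectionally versus DMSO negative control; cytotoxicity was checked by SRB in parallel cultures.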

[12] = read-out: Vascular cell adhesion molecule 1 (VCAM1), VCAM1 (gene 7412); experiment: BSK_hDFCGF_VCAM1: BioMAP Diversity Plus: hDFCGF Assay for Vascular cell adhesion molecule 1 (VCAM1) Biomarker Activity (AID 2283065); conditions: primary human foreskin fibroblasts; actives raise or lower the signal;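 on AC50: VCAM-1 protein level quantified by ELISA after 24 h chemical exposure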
Procedure, shortened: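 Cells are dosed, cultured for 24 h, then VCAM-1 is quantified by ELISA; signal increases and decreases are both fitted relative to DMSO.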

[13] = read-out: Plasminogen activator inhibitor-1 (PAI1), SERPINE1 (gene 5054); experiment: BSK_hDFCGF_PAI1: BioMAP Diversity Plus: hDFCGF Assay for Plasminogen activator inhibitor-1 (PAI1) Biomarker Activity (AID 2283066); conditions: primary human foreskin fibroblasts; actives raise or lower the signal
Procedure, shortened: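 PAI-1 levels in human dermal foreskin fibroblasts were quantified by ELISA 24 h after dosing, with gain or loss analysed against DMSO. Overt cytotoxicity was checked by sulforhodamine B total-protein staining in parallel cultures.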

[14] = read-out: Intercellular Adhesion Molecule 1 (ICAM1), ICAM1 (gene 3383); experiment: BSK_KF3CT_ICAM1: BioMAP Diversity Plus: KF3CT Assay for Intercellular Adhesion Molecule 1 (ICAM1) Biomarker Activity (AID 2283067); conditions: primary human keratinocytes with fibroblasts; actives raise or lower the signal
Procedure, shortened: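 Dose the keratinocyte/fibroblast co-culture, wait 24 h, measure ICAM-1 by ELISA, then fit increases or decreases against DMSO. Cytotoxicity is checked in parallel cultures by SRB total-protein staining.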

[15] = read-out: Interferon-gamma inducible Protein 10 (IP10), CXCL10 (gene 3627); experiment: BSK_KF3CT_IP10: BioMAP Diversity Plus: KF3CT Assay for Interferon-gamma inducible Protein 10 (IP10) Biomarker Activity (AID 2283068); conditions: primary human keratinocytes with fibroblasts; actives raise or lower the signal
Procedure, shortened: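 KF3CT co-culture (keratinocytes + foreskin fibroblasts), 24 h compound, IP-10 by ELISA; bidirectional fit vs DMSO baseline.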

[16] = read-out: Interleukin-1 alpha (IL1a), IL1A (gene 3552); experiment: BSK_KF3CT_IL1a: BioMAP Diversity Plus: KF3CT Assay for Interleukin-1 alpha (IL1a) Biomarker Activity (AID 2283070); conditions: primary human keratinocytes with fibroblasts; actives raise or lower the signal
Procedure, shortened: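 Primary skin co-culture (keratinocytes, foreskin fibroblasts), 24 h exposure; ELISA for IL-1a; bidirectional curve fit vs DMSO.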

[17] = read-out: TIMP metallopeptidase inhibitor 2 (TIMP2), TIMP2 (gene 7077); experiment: BSK_KF3CT_TIMP2: BioMAP Diversity Plus: KF3CT Assay for TIMP metallopeptidase inhibitor 2 (TIMP2) Biomarker Activity (AID 2283071); conditions: primary human keratinocytes with fibroblasts; actives raise or lower the signal
Procedure, shortened: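 TIMP-2 measured by ELISA at 24 h in human keratinocyte/fibroblast primary co-cultures exposed to chemicals. Both increases and decreases were fitted against DMSO. Parallel cultures were stained with SRB for total protein as an overt-cytotoxicity check.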

[18] = read-out: Transforming growth factor beta 1 (TGFb1), TGFB1 (gene 7040); experiment: BSK_KF3CT_TGFb1: BioMAP Diversity Plus: KF3CT Assay for Transforming growth factor beta 1 (TGFb1) Biomarker Activity (AID 2283072); conditions: primary human keratinocytes with fibroblasts; actives raise or lower the signal
Procedure, shortened: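 ELISA quantifies TGF-b1 at 24 h post-dose in a primary human skin co-culture of keratinocytes and fibroblasts, with gain or loss judged against DMSO. Parallel SRB total-protein staining flags overt cytotoxicity.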

[19] = read-out: C-C motif chemokine 2 (Homo sapiens) (UniProt P13500); experiment: BSK_KF3CT_MCP1: BioMAP Diversity Plus: KF3CT Assay for Monocyte Chemoattractant Protein 1 (MCP1/CCL2) Biomarker Activity (AID 2283073); conditions: primary human keratinocytes with fibroblasts; actives raise or lower the signal
Procedure, shortened: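 Keratinocytes and foreskin fibroblasts were co-cultured, dosed with chemical, and sampled 24 h later. MCP-1 was quantified by ELISA, and the endpoint was analyzed with bidirectional fitting using DMSO as negative control.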

[20] = read-out: Matrix Metallopeptidase 9 (MMP9), MMP9 (gene 4318); experiment: BSK_KF3CT_MMP9: BioMAP Diversity Plus: KF3CT Assay for Matrix Metallopeptidase 9 (MMP9) Biomarker Activity (AID 2283074); conditions: primary human keratinocytes with fibroblasts; actives raise or lower the signal;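 on AC50: MMP9 protein level quantified by ELISA in the co-culture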
Procedure, shortened: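 ELISA read-out of MMP-9 at 24 h post-dosing in a co-culture of human skin keratinocytes and foreskin fibroblasts. Gain or loss of signal was fitted in both directions against DMSO.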

Measured: AC50

CCOc1nc(F)cc2nc(S(=O)(=O)Nc3c(Cl)cccc3C(=O)OC)nn12
inactive: [1] | [2] | [3] | [4] | [5] | [6] | [7] | [8] | [9] | [10] | [11] | [12] | [13] | [14] | [15] | [16] | [17] | [18] | [19] | [20]

O=C(c1ccc(O)cc1)c1ccc(O)cc1O
active: [2] 5.81 µM | [11] 6.99 µM and 20 µM | [12] 16.6 µM | [20] 18.4 µM and 11.2 µM
inactive: [1] | [2] | [3] | [4] | [5] | [6] | [7] | [8] | [9] | [10] | [12] | [13] | [14] | [15] | [16] | [17] | [19]

C=CCOCC(O)CCl (stereo not given)
inactive: [1] | [2] | [3] | [4] | [5] | [6] | [7] | [8] | [9] | [10] | [11] | [12] | [13] | [14] | [15] | [16] | [17] | [19] | [20]

C/C=C\C/C=C/CCCCCCCCOC(C)=O
active: [1] 32.7 µM | [2] 23.3 µM | [3] 20 µM | [6] 29.7 µM | [7] 29.9 µM | [8] 31.7 µM | [9] 30.4 µM | [10] 28.3 µM | [11] 32.9 µM | [12] 24.6 µM | [13] 28.9 µM | [14] 24.6 µM | [15] 39.4 µM | [16] 26.3 µM | [17] 20 µM | [18] 10.8 µM | [19] 20 µM | [20] 29.5 µM
inactive: [4] | [5]
